Screens deposited in PubChem BioAssay by several laboratories.
A selection: hits, their analogues and other compounds. The true share with any hit is near 2.2%.
AI-2 QS mod = modulates the Vibrio harveyi AI-2 quorum sensing system. Vibrio harveyi JMH597 AI-2 luminescence/OD600 ratio, 9 h; stronger effect = lower value; strain lacks LuxN and CqsS sensors; 0 = neutral-control median. activity change, % at 7.5 µM. hit rate 0.4% among 300,000; in the data active = activity change below about -75%, passing the limit was not always enough;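 also: luminescence divided by OD600 gain over 9 h not by final OD600 alone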
HIF activator = HIF pathway transcriptional activation; U2OS HRE-luciferase reporter, luminescence; normalized: DMSO 0%, desferrioxamine 100%; activation, % at 7.5 µM (by protocol); hit rate 0.32% among 300,000;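 active = mean activation of at least 10% of the iron chelator positive control signal, with at least half of replicates also reaching 10%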
Platelet DG rel = platelet dense granule release activity | hit rate 0.22% among 300,000 | human platelet-rich plasma, SFLLRN dense granule ATP release, luminescence | inhibition, %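 (compounds screened at 7.5 µM in platelet-rich plasma)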;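 active = mean replicate score, as percent of positive control, at or above 50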
CHT block = human CHT choline transport inhibition; Q9GZV3; CHT-expressing cells, membrane potential dye, choline response; stronger effect = lower value; hit rate 0.86% among 310,000; B-score at 10 µM;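 active = B-score over 3 SD under the library average, and starting fluorescence ratio not unusually high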;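 also: choline stimulus applied at its EC90 after an EC20 pre-addition; B-score computed on integrated fluorescence ratio after choline addition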
CHT PAM = allosterically activates the human high affinity choline transporter. Q9GZV3. CHT-expressing cells, membrane potential dye, choline EC20; stronger effect = higher value; LV-AA mutant CHT in HEK293 cells. B-score at 10 µM. hit rate 0.49% among 310,000. AID 488977;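 active = initial fluorescence not abnormally high and integrated response B-score, plate-corrected, over 3 SD above library mean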
VLA-4 inh = inhibition in a human VLA-4 binding assay. hit rate 0.2% among 330,000. VLA-4 expressing cells, ligand binding flow cytometry. inhibition, % (about 7 µM as worked out from the volumes in the protocol); in the data active = inhibition above about 50%
Target sequence (P13612 whole entry, looked up): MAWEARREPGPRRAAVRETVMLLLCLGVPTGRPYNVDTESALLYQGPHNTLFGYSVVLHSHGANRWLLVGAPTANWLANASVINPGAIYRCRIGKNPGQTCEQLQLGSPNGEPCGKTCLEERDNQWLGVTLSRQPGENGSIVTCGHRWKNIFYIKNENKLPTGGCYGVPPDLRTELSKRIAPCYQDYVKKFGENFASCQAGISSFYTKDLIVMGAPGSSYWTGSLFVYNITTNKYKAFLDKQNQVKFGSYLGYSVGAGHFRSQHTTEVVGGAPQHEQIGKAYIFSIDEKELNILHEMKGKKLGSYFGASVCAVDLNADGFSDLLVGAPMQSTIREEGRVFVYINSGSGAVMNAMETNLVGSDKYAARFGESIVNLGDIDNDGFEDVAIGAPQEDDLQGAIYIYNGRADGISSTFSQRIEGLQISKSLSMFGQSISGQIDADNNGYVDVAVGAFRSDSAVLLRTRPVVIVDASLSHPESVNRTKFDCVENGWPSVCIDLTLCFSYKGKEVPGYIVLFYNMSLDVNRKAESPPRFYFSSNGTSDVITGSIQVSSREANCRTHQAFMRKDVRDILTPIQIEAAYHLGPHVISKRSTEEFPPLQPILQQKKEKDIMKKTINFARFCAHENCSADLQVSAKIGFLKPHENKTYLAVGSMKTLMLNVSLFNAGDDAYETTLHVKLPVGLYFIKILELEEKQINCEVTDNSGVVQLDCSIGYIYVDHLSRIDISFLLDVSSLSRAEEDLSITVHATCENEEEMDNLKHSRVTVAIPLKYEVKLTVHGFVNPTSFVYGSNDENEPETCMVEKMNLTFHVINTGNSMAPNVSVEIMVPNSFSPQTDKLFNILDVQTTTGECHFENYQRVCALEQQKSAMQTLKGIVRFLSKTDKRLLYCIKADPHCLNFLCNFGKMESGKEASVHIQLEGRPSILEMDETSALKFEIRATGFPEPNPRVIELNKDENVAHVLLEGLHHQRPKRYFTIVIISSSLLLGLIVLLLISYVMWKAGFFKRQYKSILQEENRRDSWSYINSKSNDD
CHT block conf = confirmation of human choline transporter CHT inhibitors | hit rate 70% among 2,400 | shares compounds with CHT block | AID 493221 | CHT activity remaining % of control (stronger effect = lower value), % at 10 µM | CHT-expressing cells, choline membrane potential dye; LV-to-AA substituted CHT, HEK293 cells;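 active = choline transporter activity left, mean of duplicates at 10 µM, below buffer-only control mean minus 3 SD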;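 also: depolarization triggered by choline at its EC90 following an EC20 pre-addition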
HEK293 CHT ctr = counter-screen for CHT inhibitors: effect in parental HEK293 cells. shares compounds with CHT block. membrane potential dye, choline response; active = decrease or increase beyond buffer ±3SD. membrane potential ratio readout (active if shifted either direction beyond buffer ±3SD; no single direction) at 10 µM. hit rate 4% among 2,400;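 also: parental cells lack the transporter so any hit is non-specific; ratio is peak minus trough fluorescence over baseline after EC90 choline challenge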
Each line names hits and unclear results; the compound was inactive in the other large screens (follow-up assays come after a bar, where shown).

NS(=O)(=O)c1ccc(CCNC(=O)c2ccc3c(=O)n4c(nc3c2)CCCCC4)cc1	none (no result: AI-2 QS mod, HIF activator, Platelet DG rel, CHT block, CHT PAM)
O=C(CSc1nnc(Cc2ccccc2)o1)Nc1ccccc1	none (no result: HIF activator, Platelet DG rel)
COc1ccc(S(=O)(=O)N(C)C[C@H]2Oc3c(NC(=O)Nc4c(C)noc4C)cccc3C(=O)N([C@H](C)CO)C[C@@H]2C)cc1	none (no result: AI-2 QS mod, HIF activator, Platelet DG rel, CHT block, CHT PAM)
O=C(Nc1ccncc1)Nc1cccc(Cl)c1	none
c1coc(Cn2c(-c3ccco3)nc3ccccc32)c1	CHT block -8 | CHT block conf inactive | HEK293 CHT ctr -11
O/N=C/c1ccnc(SCc2ccccc2)n1	CHT block -5.08 (no result: HIF activator, Platelet DG rel) | CHT block conf 59.1% | HEK293 CHT ctr inactive
CSc1nc(N)c(C(=O)NC2CCCCC2)s1	none
Cc1ccnc(NC(=O)c2ccc(OCC3CCCO3)cc2)c1 (stereo not drawn)	Platelet DG rel inconclusive
O=C(Nc1ccc(Cl)cc1C(=O)N1CCCC1)c1cccc([N+](=O)[O-])c1	none
COc1cc2ccccc2cc1C(=O)Nc1ccc(Cc2ccncc2)cc1	none
Cc1ccc(C(=O)NC2CCC(C)CC2)o1 (stereo not drawn)	none
CC(=O)Oc1ccc(C(=O)NCc2ccco2)cc1	none
Cc1noc(C)c1COC(=O)c1ccccc1NC(=O)Cc1ccccc1	none
CCOC(=O)c1cc2c(=O)n3ccccc3nc2n(CCCOC)c1=NC(=O)c1ccncc1	none
CN(C)c1nc(C=C(C#N)C#N)c(Cl)n1-c1ccc(F)cc1	none (no result: CHT block, CHT PAM, VLA-4 inh)
CCn1cc(C(=O)NCCCN2CCN(C)CC2)c(=O)c2cc(S(=O)(=O)N3CCc4ccccc4C3)ccc21	CHT block -9.1 | CHT block conf inactive | HEK293 CHT ctr inactive
Cn1c(=O)c(Nc2ccc(O)cc2)c2c3c(cccc31)C(=O)c1ccccc1-2	CHT block -16 | CHT block conf 9.4% | HEK293 CHT ctr inactive
CCN(CC)CCCNC(=O)c1cn(CC)c2ccc(S(=O)(=O)N3CCc4ccccc4C3)cc2c1=O	CHT block -12 | CHT block conf 15% | HEK293 CHT ctr inactive
COC(=O)/C(=C/c1c[nH]c2ccccc12)[N+](=O)[O-]	CHT block -4.94 (no result: HIF activator) | CHT block conf 58.2% | HEK293 CHT ctr inactive
COc1ccc(Cc2nnc(N/N=C(\C)c3ccccc3)[nH]c2=O)cc1OC	none
COc1cc(C(=O)Nc2c(C(=O)O)[nH]c3ccc(Br)cc23)cc(OC)c1OC	none
COC(=O)c1ccc(N2NC(=O)/C(=C/c3cc(OC)c(O)c(OC)c3)C2=O)cc1	none
CCOc1ccc(CNS(=O)(=O)c2cccs2)cc1OCC	none
Cc1ccc[n+](CC(=O)c2ccc(Br)cc2)c1	CHT block -10 | CHT block conf 4.2% | HEK293 CHT ctr inactive
O=C(c1cccc(Oc2ccc([N+](=O)[O-])cc2Cl)c1)N1CCCCC1	CHT block -7.37 | CHT block conf 47.5% | HEK293 CHT ctr inactive
O=[N+]([O-])c1ccccc1OCCNCc1ccccc1	none
CCn1nc(C)cc1C(=O)N1CCCC(CCC(=O)NCc2ccccc2F)C1 (stereo not drawn)	none
COc1ccc(C(=O)Cn2nc(CNc3ccc(Br)cc3)[n+]3c2CCCCC3)cc1	none
O=C(O)CCc1nn2c3ccccc3n(CC(=O)c3cccs3)c2nc1=O	none
CC(C)OC(=O)Cn1nc(C(c2ccccc2)c2ccccc2)oc1=O	none
O=C(CSc1nnc(CNC(=O)c2c(F)cccc2F)o1)NCc1ccco1	none
CCOC(=O)N1CCN(C(=O)C2CCCN(c3ncnc4c3nc3n4CCCCC3)C2)CC1 (stereo not drawn)	CHT block -9.32 | CHT block conf 10.7% | HEK293 CHT ctr inactive
Cc1ccc(Nc2cc(C)c3ccc(O)cc3n2)cc1C	none
